A selection: hits, their analogues and other compounds. The true share with any hit is near 4.3%.
Giardia killer – Small Molecules that selectively kill Giardia lamblia: qHTS; 0.15% of 340,000 active; AID 540267, 2011; Giardia lamblia trophozoite viability; activity change, % at 7.66 µM, hits read low; in the data active = activity change below about -80%; inconclusive = between about -30% and that limit;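 note: parasites exposed to compound for two days anaerobically before the ATP read; % is set by controls: 0 for no effect and ±100 for the full control effect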
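Killing of trophozoites was scored by loss of ATP luminescence after a 48 hrs anaerobic exposure to compounds at 37 deg C, using 100 cells per well.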
MCF10A rereplic – A quantitative high throughput screen for small molecules that induce DNA re-replication in MCF 10a normal breast cells | Potency, µM (top dose mostly 46.1 µM), for the others: at the highest dose activity, positive = re-replication, most hits filed as activators | MCF 10A DNA re-replication, Hoechst nuclear intensity, 48 h | 2.9% of 350,000 active; note: potency is the fitted concentration of half-maximal effect; % of control where 0% means no effect; nearly all actives have a fitted effect of over 50% in size
SW480 rerep – A quantitative high throughput screen for small molecules that induce DNA re-replication in SW480 colon adenocarcinoma cells; SW480 DNA re-replication, Hoechst DNA content imaging, 48 h; Potency, µM (top dose mostly 46.1 µM), inactives show at the highest dose re-replication activation, usual class: activators; 1.8% of 340,000 active; AID 624297, 2012; note: potency is the fitted concentration of half-maximal effect; % of control where 0% means no effect; nearly all actives have a fitted effect of over 55% in size
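Image-based DNA-content assay: after two days of treatment, nuclei were labelled with the DNA dye Hoechst and imaged, and hits were compounds raising the count of nuclei showing high fluorescence intensity.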
uPA surface inh – qHTS for Inhibitors of Cell Surface uPA Generation. Potency, µM (highest dose often 38.3 µM), for inactives: at the highest dose activity change, negative = inhibition, hits mostly inhibitors. cell surface uPA generation assay, qHTS. 0.31% of 330,000 active; active = well fitted inhibition curve with a large enough effect; inconclusive = small, poorly fitted or top-dose-only effect; inactive = no such curve, though single readings can be large or run the other way; tested in mouse RAW 264.7 cells; note: potency is the fitted concentration of half-maximal effect; % is set by controls: 0 for no effect and ±100 for the full control effect; nearly all actives have a fitted effect of over 55% in size
An asterisk follows results filed as active; ? = inconclusive; · = no result given; [ ] = another dose, or the depositor's remark. Unless noted, calls come from the whole dose curve; as a rule, active = well fitted activation curve with a large enough effect; inconclusive = small, poorly fitted or top-dose-only effect; inactive = no such curve, though single readings can be large or run the other way.

SMILES | Giardia killer | MCF10A rereplic | SW480 rerep | uPA surface inh
Cc1ccc(S(=O)(=O)Nc2cc(=O)[nH]c(SCc3ccc(Cl)cc3)n2)cc1 | -18.5 | 18.4µM* | -71.1% | 1.7%
Cc1cc(C)n2nc(SCC(=O)NC(=O)c3ccccc3)nc2n1 | -1.6 | -26.3% | -14.0% | 1.3%
CC[C@@]1(C(=O)OC)N[C@H](CN(C)S(=O)(=O)c2ccccc2)[C@@H]2C(=O)N(C)C(=O)[C@@H]21 | -12.5 | -1.7% | ? | -1.1%
C/C(=N/NC(=O)C(O)(c1ccccc1)c1ccccc1)c1ccc([N+](=O)[O-])o1 | -90.4* | 8.5% | 12.2% | ·
COc1ccc(NC(=O)NCCCN2CCCC2=O)cc1 | -21.9 | 1.1% | -1.9% | -7.4%
S=C(Nc1ccccc1Cl)N1CCCC(c2ccccc2)=N1 | -7.6 | 13µM* | ? | 34.7%
CCOc1ccc(N(CC(=O)Nc2ccc(C)c(C)c2)S(=O)(=O)c2c(C)noc2C)cc1 | 32.2 | ? | ? | 12.6µM*
COc1cccc(NC(=O)COC(=O)c2c3c(nc4ccccc24)CCC(C)C3)c1 (stereo unspecified) | 8.3 | 10.3µM* | ? | ·
COc1cc(C2C3C(=O)N(c4ccc(F)cc4)C(=O)C3ON2c2ccccc2)ccc1O (stereo unspecified) | 3.1 | 14.1µM* | -4.0% | -0.9%
COc1cc2c(c(OC)c1CC=C(C)C)C[C@H](c1ccc(O)cc1O)CO2 | -5.6 | 16.4µM* | 2.4% | 5.7%
CCOC(=O)CSc1ccc2ccccc2n1 | -8.5 | -2.1% | -1.1% | -1.6%
O=C(COC(=O)c1nc(Cl)c(Cl)c(Cl)c1Cl)NCc1ccccc1 | 8.2 | ? | 16.4µM* | ?
c1cc(-c2ccncc2)ccn1 | 12.4 | -6.2% | 0.517µM* | 5.1%
CCCNc1ncc2c(=O)[nH][nH]c(=O)c2n1 | -8.1 | -29.9% | -7.8% | -3.4%
CCOC(=O)N1CCN(CC(=O)Nc2sccc2C#N)CC1 | -4.1 | 4.1% | ? | 11.2µM*
O=C(NCCCn1ccnc1)c1cccc(Br)c1 | -1.0 | -4.6% | 25.9µM* | -10.6%
O=C(CN1CCOCC1)Nc1ncc(Cc2ccccc2Cl)s1 | 1.1 | -4.5% | -4.8% | 5.5%
CC(=O)N(C)Cc1ccc(C(=O)CCl)cc1 | 6.3 | 13µM* | ? | -3.0%
CCn1c(SCc2ccc(OC)c(F)c2)nc2ccccc2c1=O | -9.6 | 18.4µM* | 6.2% | -2.3%
Cn1c(=O)[nH]c(N)c(Br)c1=O | 6.0 | 5.2% | 0.9% | -0.6%
O=C(CCS(=O)(=O)Cc1ccccc1)N1CCc2ccccc2C1 | 11.5 | 0.0% | -8.8% | ·
CC(=O)Nc1ccc(Oc2sc(C(=O)c3ccccc3)c(N)c2C#N)cc1 | 5.5 | 20.6µM* | ? | -20.6%
Cn1cc([N+](=O)[O-])c(C(=O)Nc2nccs2)n1 | -3.5 | 4.61µM* | ? | -8.9%
COc1ccc(C2/C=C\CN(C(=O)C3CCCC3)C(C)C(=O)N2Cc2ccc(F)cc2)cc1 (stereo unspecified) | -26.9 | · | · | ·
c1ccc2c(c1)Sc1ccccc1N2CCN1CCCC1 | · | 6.9% | 2.7% | ·
SMILES | Giardia killer | MCF10A rereplic | SW480 rerep | uPA surface inh
N#C/C(=C(/O)c1cc2ccccc2o1)c1nc2ccccc2s1 | 11.7 | 8.2µM* | ? | -0.1%
O=C1C(=O)c2ccc(-c3ccccc3)cc2-c2ccccc21 | -0.8 | ? | 5.8µM* | -9.1%
Cc1cccc(NC(=S)/N=C(\N)Nc2nc(C)c3ccc(C)cc3n2)c1 | 13.7 | ? | 7.31µM* | -8.8%
CO/N=C(/C(=O)N[C@@H]1C(=O)N2C(C(=O)O)=C(C[n+]3ccc(N)n3CCO)CS[C@H]12)c1csc(N)n1 | · | -3.8% | -6.8% | ·
C=C(C)CCC(C)N1CCC(n2nccc2NC(=O)CCCc2ccccc2)CC1 (stereo unspecified) | -9.5 | 13.5% | -5.3% | -9.1%
CN1CCC[C@@H](CC2c3ccccc3Sc3ccccc32)C1 | · | -1.3%[20.6 µM] | ? | ·
Nc1ccc2c(c1)C(=O)c1ccccc1C2=O | 2.1 | 0.0% | -0.8% | 1.5%
COC(=O)c1sc(-c2ccc(C(C)(C)C)cc2)cc1NC(=O)COCC(=O)O | ? | 20.6µM* | -3.6% | 4.2%
COc1nc(Nc2nc3ccccc3c(=O)[nH]2)nc2ccc(C)cc12 | -10.7 | ? | 4.61µM* | -5.0%
Cc1ccc(Cn2cccc(-c3nc4ccccc4s3)c2=O)cc1 | -4.6 | ? | ? | -2.1%
COc1ccc(-n2cccc2/C=C/[N+](=O)[O-])cc1 | -19.2 | 14.6µM* | 23.1µM* | -7.4%
Cc1ccccc1Oc1ncnc2oc(-c3ccccc3)cc12 | -13.1 | ? | -2.2% | 2.7%
O=S(=O)(NCCc1ccccc1)c1ccccc1Br | 1.1 | · | · | ·
Cc1ccc(N2/C(=N/c3nc(C)cc(C)n3)NC(=O)CC2C(=O)O)cc1 (stereo unspecified) | 3.9 | 18.4µM* | 14.5% | 19.1%
Cc1cccc2cc3c(N)c(C(=O)N4CCOCC4)sc3nc12 | -6.5 | 4.11µM* | 3.55µM* | -6.1%
Cc1ccc(S(=O)(=O)c2cc3c(=O)n4ccccc4nc3n(CCCN3CCOCC3)c2=N)cc1C | -9.7 | 23.1µM* | 23.1µM* | -0.9%
CNC(=S)N1N=C(c2ccccc2)CC1c1ccc(OC)c(OC)c1 (stereo unspecified) | 9.3 | -2.6% | -2.6% | -3.7%
CCN(CC)C(=O)C1c2ccccc2Oc2ccccc21 | 3.2 | 4.1% | 6.6% | -3.3%
COCCCn1c(=NC(=O)c2ccncc2)c(C#N)cc2c(=O)n3cccc(C)c3nc21 | 16.6 | 787.1%[0.0737 µM] | ? | 0.0%
C=CCn1c(-c2oc3nc(-c4ccccc4)cc(-c4ccccc4)c3c2N)n[nH]c1=S | -3.5 | 7.31µM* | 8.2µM* | -1.0%
CC1CCCN(C(=O)CN(C)S(=O)(=O)c2cccc3nsnc23)C1 (stereo unspecified) | -3.0 | 2.3% | -34.6% | -3.5%
C/C(=N\OC(=O)Nc1ccc(Cl)cc1)c1ccc(F)c(F)c1 | -16.2 | ? | -7.0% | -0.2%
CCOc1ccc(-c2ccc(SC)nn2)cc1 | -87.3* | -5.5% | 5.3% | -17.5%
COC(=O)c1cc(C)nc(N)c1C#N | -8.1 | -1.7% | -1.1% | -6.3%

Screens from PubChem BioAssay.
